# In all, about 320,000 compounds went through this assay and about 2,100 (0.66%) were called active. Inconclusive results (about 53%) are left out. The call rests on the fitted dose curve; in most records, active means well fitted inhibition curve with a large enough effect in the signal ratio, with a control signal flat (not every such curve was filed as active); inconclusive means small, poorly fitted or top-dose-only effect, or effect the other way, or a change in a side signal; inactive means flat fitted curve, though single readings scatter; the % refers to the signal ratio. The entries come from a sample that favours actives as a whole.
# Assay: qHTS Assay for Lipid Storage Modulators in Drosophila S3 Cells;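 on cell number change: cells counted by Cell Tracker Red CMTPX staining in the red channel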; on lipid storage change, negative = inhibition: on the % scale 0 is the no-effect control and ±100 the full control effect
# Settings: BODIPY lipid droplet fluorescence, 18-24 h, cells fed with added oleic acid; cell number change: measured here: cell count max response; series mostly up to 46.1 µM; lipid storage change, negative = inhibition: at the top concentration
# In short: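 Drosophila S3 cells got compounds at several concentrations plus oleic acid (400 uM solution). Laser-scanning cytometry with 488 nm excitation read lipid droplets at 500-530 nm and cells at 575-640 nm. Percent activity was relative to 20 uM Triacsin C.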
# Potency means the concentration at half of the fitted maximal effect.
SMILES,"lipid storage change, negative = inhibition",cell number change [%],Potency,outcome
Cn1c(Cn2c(=O)sc3ccccc32)nnc1SCC(=O)N1CCOCC1,-0.98% (inactive),7.25,–,–
Cc1nn(-c2ccccc2)c(C)c1S(=O)(=O)O,28.4% (inactive),-1.62,–,–
O=C(O)COc1ccc(/C=N/NC(=O)C(O)(c2ccccc2)c2ccccc2)cc1,8.46% (inactive),7.99,–,–
CC1CCCC(NC(=O)COC(=O)c2cccs2)C1C (stereo not given),2.84% (inactive),0.184,–,–
CN(C(=O)C1CCOC1)c1nnc(-c2cnccn2)s1 (stereo not given),-5.36% [at 9.22 µM] (inactive),10.4,–,–
N=c1oc2ccc(Br)cc2cc1C(=O)NC1CCCCCC1,–,-5.41,–,inactive
Cc1cc(C)n(CC(=O)NC2CCCc3c2cnn3-c2ccccc2F)n1 (stereo not given),1.73% (inactive),-1.7,–,–
Cc1ccc(-c2nnc(SCC(=O)Nc3ccc(N4CCOCC4)cc3)o2)cc1,13.5% (inactive),-5.45,–,–
Cc1cc(NS(=O)(=O)c2ccc3c(c2)OCCO3)no1,5.36% (inactive),5.55,–,–
C#CCOC(=O)C[N+](C)(C)CC=C,-14.8% (inactive),12.5,–,–
O=C(Nc1ccc(F)cc1)c1cc(Cl)sc1Cl,5.17% (inactive),-1.56,–,–
CCC(C)C1NC(=S)N(Cc2ccccc2)C1=O (stereo not given),4.29% (inactive),-14.7,–,–
O=C(Nc1ccc(S(=O)(=O)N2CCOCC2)cc1)c1ccco1,–,–,–,inactive
CCOc1c(CNc2nnnn2C)cccc1OC,5.04% (inactive),15.4,–,–
CSc1ccccc1NC(=O)CN(Cc1ccccc1)S(C)(=O)=O,–,–,–,inactive
Cc1ccc(NC(=O)CCN2C(=O)C3C4CCC(C4)C3C2=O)cc1[N+](=O)[O-] (stereo not given),2.12% (inactive),-0.215,–,–
CCOC(=O)c1ccc(NC(=O)Cn2c(=O)oc3ccccc32)cc1,–,2.64,–,inactive
O=C(/C=C/c1cccc([N+](=O)[O-])c1)Nc1ccc(NC(=O)c2cccs2)cc1,5.47% (inactive),5.37,–,–
CCCCCC(=O)N1CCN(CCN=CC2=C(O)CC(c3cccs3)CC2=O)CC1 (stereo not given),-4.09% (inactive),0.809,–,–
O=S(=O)(NCC(c1ccco1)N1CCN(c2ccccc2F)CC1)c1ccccc1 (stereo not given),15.1% (inactive),26.9,–,–
CC(=O)NC(Cc1ccccc1)C(=O)OCC(=O)c1ccc(F)cc1 (stereo not given),-27.4% (inactive),–,–,–
CC1CC(C)CN(C(=O)CNC(=O)c2sc3ccccc3c2Cl)C1 (stereo not given),–,-1.35,1.46 µM (active),–
COc1ccc2c(c1)c(CC(=O)OCC(N)=O)c(C)n2C(=O)c1ccc(Cl)cc1,20.6% (inactive),-0.195,–,–
COc1cccc(NC(=O)CN(C)C(=O)CSc2nc(C)cc(C)n2)c1,24.9% (inactive),1.93,–,–

SMILES,"lipid storage change, negative = inhibition",cell number change [%],Potency,outcome
Cc1cc(C)c(S(=O)(=O)Nc2nnc(CC(C)C)s2)c(C)c1,-14.4% (inactive),-5.67,–,–
CCOC(=O)C1(CC2CC2)CCN(C(=O)c2ocnc2C)CC1,-7.18% (inactive),-6.88,–,–
Cc1ccccc1-n1nc(C)c2cc(C(=O)N3CCOCC3)sc21,0.853% (inactive),4.65,–,–
CC(C)(C)C(=O)COC(=O)c1ccc(O)cc1,–,15.5,–,inactive
O=C(Nc1ccc(F)cc1)C1CCCN(S(=O)(=O)c2ccc3[nH]c(=O)ccc3c2)C1 (stereo not given),-12.6% (inactive),23.9,–,–
COc1ccccc1N(CC(=O)Nc1ccccc1C(=O)N1CCOCC1)S(C)(=O)=O,5.39% (inactive),1.26,–,–
CS(=O)(=O)N1N=C(c2ccccc2)CC1c1cccs1 (stereo not given),0.108% (inactive),-4.84,–,–
CC(=O)Nc1ccc(S(=O)(=O)N2CCCC2)cc1,-4.71% (inactive),12.4,–,–
O=C(Cc1ccc(Cl)cc1)NNC(=O)C1CC=CCC1C(=O)O (stereo not given),–,–,18.4 µM (active),–
O=S(=O)(c1ccc(Cl)cc1)c1cnc2ccccc2n1,–,-118,29.1 µM (active),–
CC(C)(C)OC(=O)NCCCC[C@H](NC(=O)c1[nH]cnc1C(=O)Nc1ccc(CNC(=O)OC(C)(C)C)cc1)C(=O)OC(C)(C)C,-17.4% (inactive),–,–,–
COCCn1nnnc1C(c1ccccc1OC)N1CCN(c2ccccc2)CC1 (stereo not given),19% (inactive),8.57,–,–
CN1CCN(CCC(=O)Nc2ccc(F)c(F)c2)CC1,-5.86% (inactive),-0.365,–,–
Cc1ccccc1C(=O)NNC(=O)c1ccoc1C,–,21.8,–,inactive
COc1ccc(NC(=O)c2ccc(C(=O)Nc3ccc(OC)cc3OC)cc2)c(OC)c1,-1.09% (inactive),1.2,–,–
COc1ccc(OC)c(NC(=O)CCCC(=O)NC2CCCCC2)c1,–,-7.97,7.31 µM (active),–
COc1cc(/C=C2\C(=O)N(C)C(=S)N2C)ccc1O,2.76% (inactive),-9.16,–,–
CCn1c(=O)c2sccc2n2c(CCCC(=O)N3CCN(c4ccccn4)CC3)nnc12,–,-5.66,23.1 µM (active),–
CC1=Nc2ccccc2/C1=C\c1nc(-c2ccc(F)cc2)oc1O,–,-8.49,4.11 µM (active),–
c1ccc(Cc2ccc(OCCn3ccnc3)cc2)cc1,–,-8.07,3.66 µM (active),–
O=c1c(Cl)c(NCc2ccccc2Cl)cnn1C12CC3CC(CC(C3)C1)C2,–,-8.24,13 µM (active),–
Cc1cc(=O)oc2cc(OCc3ccc(C(=O)OCC(=O)N(C)C4CCS(=O)(=O)C4)cc3)ccc12 (stereo not given),-1.78% (inactive),-7.42,–,–
Cn1cccc1/C=N/NC(=O)CSc1nc2ccccc2[nH]1,15.8% (inactive),5.5,–,–
C/C(=N/NS(=O)(=O)c1cccc([N+](=O)[O-])c1)c1c[nH]c2ccccc12,1.43% (inactive),–,–,–

SMILES,"lipid storage change, negative = inhibition",cell number change [%],Potency,outcome
O=C(O)CN1CCCC1=Nc1ccccc1,–,7.34,–,inactive
O=C(c1ccc(F)cc1)C1CCN(C(=O)Nc2ccc(F)cc2F)CC1,12.9% (inactive),14.5,–,–
Cc1ccc(NC(=S)NC(C)CCc2ccccc2)cc1C (stereo not given),23.3% (inactive),23.4,–,–
CCOC(=O)c1ccc(NC(=S)NNC(=O)c2cc(-c3cccnc3)nc3ccccc23)cc1,-22.8% (inactive),-10.9,–,–
Cc1nc(C)c(C(=O)OCC(=O)Nc2cccc(C)c2C)s1,–,-21.3,16.4 µM (active),–
COc1cc2c(cc1OC)CN(c1ccc(-c3ccccc3OC)nn1)CC2,-6.67% (inactive),-18,–,–
COc1ccc(CCNc2ncnc3c2c(C)c(C)n3CCO)cc1OC,-24.1% (inactive),-9.63,–,–
COc1ccc2[nH]c(C)c(CN3CCCCC3)c(=O)c2c1,–,-15.2,–,inactive
CC(C)CCn1c(=O)c2sccc2n2c(CCCC(=O)N3CCC(N4CCCCC4)CC3)nnc12,–,–,–,inactive
CS(=O)(=O)c1cccc(C(=O)Nc2ccc(-c3nc4ccccc4[nH]3)cc2)c1,–,86.3,–,inactive
Cn1ccs/c1=N\C(=O)Nc1cccc(Cl)c1,11.8% (inactive),1.31,–,–
CC1(C)N=C(N)N=C(N)N1c1cccc(C(=O)O)c1,–,9.53,29.1 µM (active),–
O=C(O)CSc1ncnc2nc[nH]c12,–,2.03,20.6 µM (active),–
O=C(COC(=O)c1cccs1)Nc1ccccc1Cl,–,2.94,16.4 µM (active),–
CCc1nc2oc3ccccc3c(=O)c2c(=O)n1CCOC,-1.96% [at 9.22 µM] (inactive),14.4,–,–
Oc1ccc(N=Nc2ccc3ccccc3c2)cc1,-12.4% (inactive),-16.8,–,–
O=[N+]([O-])c1ccccc1/C=N\N1CCN(c2ccccc2)CC1,-22% (inactive),0.964,–,–
CCCCc1c(O)nc2sccn2c1=O,15.8% (inactive),–,–,–
Cc1ccc(C23CC4CC(CC(C(=O)OCC(=O)N(C)C)(C4)C2)C3)cc1,7.97% (inactive),4.17,–,–
Cc1cc(F)c(F)c(C(=O)NC2CC2)c1Cl,–,–,9.2 µM (active),–
O=c1ncn(-c2ccccc2C(F)(F)F)c2ncccc12,14.1% (inactive),-1.22,–,–
O=C(Nc1cccc([N+](=O)[O-])c1)C(=O)N1CCCCC1,14.2% (inactive),-20.3,–,–
CCN(CC)C(=O)CSc1nc(N)c(C#N)c(-c2cccs2)c1C#N,-6.5% (inactive),-4.19,–,–
O=C1C(=O)c2ccccc2C(O)=C1C1CCC(c2ccc(Cl)cc2)CC1 (stereo not given),–,-0.693,4.11 µM (active),–

SMILES,"lipid storage change, negative = inhibition",cell number change [%],Potency,outcome
COCCn1c(=S)[nH]c2cc(C(=O)NC(C)C)ccc2c1=O,–,–,–,inactive
O=C(Nc1ccccc1F)Nc1ccc([N+](=O)[O-])cc1Cl,-3.39% (inactive),6.06,–,–
CC(C(=O)NC1CCCC1)N(c1ccc(Oc2ccccc2)cc1)S(C)(=O)=O (stereo not given),–,11.4,–,inactive
CN(C)S(=O)(=O)c1cccc(C(=O)NCCNC(=O)c2cccc(S(=O)(=O)N(C)C)c2)c1,-11.8% (inactive),-23.4,–,–
Cc1ccnc(Sc2ncccc2[N+](=O)[O-])n1,–,-11.7,29.1 µM (active),–
CCCC1CC(CCc2ccccc2)OS(=O)(=O)N1 (stereo not given),–,22.3,–,inactive
O=C1/C(=C/c2ccccc2)SC(=S)N1CC(=O)N1CCCCC1c1cccnc1 (stereo not given),–,6.85,–,inactive
Cc1cc(C)c(O)c(-c2cc(C(=O)Nc3cccnc3)[nH]n2)c1,-22.1% (inactive),-5.15,–,–
CCN(CC)C(=O)CC(c1ccc(F)cc1)c1ccco1 (stereo not given),2.63% (inactive),-17.4,–,–
O=C1NC(c2ccccc2Cl)Nc2ccccc21 (stereo not given),-6.86% (inactive),-2.9,–,–
O=C(CC1Sc2ccccc2NC1=O)Nc1cccc(-c2nnc3n2CCCCC3)c1 (stereo not given),1.89% (inactive),4.38,–,–
Cc1nc(N2CCCCC2)c2c(-c3cccs3)csc2n1,–,4.97,–,inactive
O=C(NNC(=O)c1ccccc1F)c1ccc(Cl)c(S(=O)(=O)N2CCOCC2)c1,0.713% (inactive),4.79,–,–
C[C@H](NC(N)=O)C(=O)Nc1ccc2c(c1)OCO2,-4.55% (inactive),-6.18,–,–
CC(C)c1onc(C(=O)N2CCOCC2)c1[N+](=O)[O-],2.21% (inactive),-0.564,–,–
CCCCN(C(=O)C1CCCC1)c1c(N)n(CCC)c(=O)[nH]c1=O,–,10.4,–,inactive
CC(C)(C)C1C/C(=C/c2ccco2)C(=O)/C(=C/c2ccco2)C1 (stereo not given),–,-6.47,10.3 µM (active),–
O=C(O)CSc1nnc(-c2ccc(Cl)cc2Cl)n1Cc1ccccc1,–,-15.2,5.8 µM (active),–
Cc1ccc(/C=N/N2CCN(Cc3ccc(Cl)cc3)CC2)o1,-1.89% (inactive),-6.6,–,–
CN(CC(=O)Nc1ccc(N2CCOCC2)cc1)CC(=O)Nc1ccc(N2CCOCC2)cc1,6.32% (inactive),-8.37,–,–
COc1ccc(S(=O)(=O)Nc2c(C)n(C)n(-c3ccccc3)c2=O)cc1Br,16.7% (inactive),-3.28,–,–
N#C/C(=C\c1ccc([N+](=O)[O-])o1)c1nc2ccccc2[nH]1,–,-21.1,4.11 µM (active),–
O=C(CN1CCN(S(=O)(=O)c2ccccc2)CC1)Nc1ccc(Cl)c([N+](=O)[O-])c1,-3.05% (inactive),22,–,–
